Measured values from article doi:10.1101/2024.03.05.583629.

Assays:
pT7_6His-AlfaTag-HOXD13 = pT7_6His-AlfaTag-HOXD13 (human, UniProt P35453 263-343); experiment: PADIT-seq; conditions: dsDNA, one strand shown
pT7_6His-AlfaTag-ZIF268 = pT7_6His-AlfaTag-ZIF268 (human, UniProt P18146 335-423); experiment: PADIT-seq; conditions: dsDNA, one strand shown

pT7_6His-AlfaTag-HOXD13, sequence (P35453 263-343): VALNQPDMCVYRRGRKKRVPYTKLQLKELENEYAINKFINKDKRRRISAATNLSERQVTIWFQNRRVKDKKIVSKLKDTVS

Sequence	binding signal (pT7_6His-AlfaTag-HOXD13) [log2FC]	binding signal (pT7_6His-AlfaTag-ZIF268) [log2FC]
CTCGAGGATATCAAGATCTGGCCTCGGCGTATGGGCGGGAACCTCTAGCTAGCCGACTCACTATAGGGATAATCGCCCTGAGCAAAGACC	-0.957 ± 0.105	0.246 ± 0.0831
CTCGAGGATATCAAGATCTGGCCTCGGCTGGCTAAAAGGAACCTCTAGCTAGCCGACTCACTATAGGGATAATCGCCCTGAGCAAAGACC	-0.708 ± 0.106	0.0373 ± 0.0882
CTCGAGGATATCAAGATCTGGCCTCGGCATTTTATACGGAACCTCTAGCTAGCCGACTCACTATAGGGATAATCGCCCTGAGCAAAGACC	2.61 ± 0.0763	0.0469 ± 0.0817
CTCGAGGATATCAAGATCTGGCCTCGGCGTTTTAGGCGGAACCTCTAGCTAGCCGACTCACTATAGGGATAATCGCCCTGAGCAAAGACC	-0.768 ± 0.146	0.0528 ± 0.123
CTCGAGGATATCAAGATCTGGCCTCGGCTATTGGGCGGGAACCTCTAGCTAGCCGACTCACTATAGGGATAATCGCCCTGAGCAAAGACC	-0.163 ± 0.106	0.205 ± 0.0951
CTCGAGGATATCAAGATCTGGCCTCGGCATATTAAAAGGAACCTCTAGCTAGCCGACTCACTATAGGGATAATCGCCCTGAGCAAAGACC	2.69 ± 0.07	0.0247 ± 0.0768
CTCGAGGATATCAAGATCTGGCCTCGGCGCAGTAAAAGGAACCTCTAGCTAGCCGACTCACTATAGGGATAATCGCCCTGAGCAAAGACC	2.28 ± 0.0773	0.0357 ± 0.0818
CTCGAGGATATCAAGATCTGGCCTCGGCGCGTGGAGTGGAACCTCTAGCTAGCCGACTCACTATAGGGATAATCGCCCTGAGCAAAGACC	-0.822 ± 0.144	0.252 ± 0.117
CTCGAGGATATCAAGATCTGGCCTCGGCCTTTTATGCGGAACCTCTAGCTAGCCGACTCACTATAGGGATAATCGCCCTGAGCAAAGACC	1.88 ± 0.0756	0.00428 ± 0.0795
CTCGAGGATATCAAGATCTGGCCTCGGCACACCACGCGGAACCTCTAGCTAGCCGACTCACTATAGGGATAATCGCCCTGAGCAAAGACC	-0.837 ± 0.131	0.0231 ± 0.103
CTCGAGGATATCAAGATCTGGCCTCGGCATTTTACTTGGAACCTCTAGCTAGCCGACTCACTATAGGGATAATCGCCCTGAGCAAAGACC	1.23 ± 0.0944	0.0654 ± 0.0956
CTCGAGGATATCAAGATCTGGCCTCGGCAGCCCACGCGGAACCTCTAGCTAGCCGACTCACTATAGGGATAATCGCCCTGAGCAAAGACC	-0.926 ± 0.109	0.806 ± 0.0795
CTCGAGGATATCAAGATCTGGCCTCGGCGCGTGGGTTGGAACCTCTAGCTAGCCGACTCACTATAGGGATAATCGCCCTGAGCAAAGACC	-1.06 ± 0.134	2.53 ± 0.0963
CTCGAGGATATCAAGATCTGGCCTCGGCCACATAAAAGGAACCTCTAGCTAGCCGACTCACTATAGGGATAATCGCCCTGAGCAAAGACC	2.6 ± 0.0844	0.0607 ± 0.0948
CTCGAGGATATCAAGATCTGGCCTCGGCGTTTTAGTGGGAACCTCTAGCTAGCCGACTCACTATAGGGATAATCGCCCTGAGCAAAGACC	1.76 ± 0.0845	0.0814 ± 0.0894
CTCGAGGATATCAAGATCTGGCCTCGGCCGTTGGGCGGGAACCTCTAGCTAGCCGACTCACTATAGGGATAATCGCCCTGAGCAAAGACC	-0.921 ± 0.107	0.0419 ± 0.0862
CTCGAGGATATCAAGATCTGGCCTCGGCAGATTAAAAGGAACCTCTAGCTAGCCGACTCACTATAGGGATAATCGCCCTGAGCAAAGACC	1.14 ± 0.0686	0.0127 ± 0.0692
CTCGAGGATATCAAGATCTGGCCTCGGCCGCCGACGCGGAACCTCTAGCTAGCCGACTCACTATAGGGATAATCGCCCTGAGCAAAGACC	-0.893 ± 0.142	0.21 ± 0.115
CTCGAGGATATCAAGATCTGGCCTCGGCGTTTTAAGTGGAACCTCTAGCTAGCCGACTCACTATAGGGATAATCGCCCTGAGCAAAGACC	0.876 ± 0.107	0.00666 ± 0.106
CTCGAGGATATCAAGATCTGGCCTCGGCTTGTGGGCGGGAACCTCTAGCTAGCCGACTCACTATAGGGATAATCGCCCTGAGCAAAGACC	-0.943 ± 0.108	2.19 ± 0.0788
CTCGAGGATATCAAGATCTGGCCTCGGCCTTTTATCGGGAACCTCTAGCTAGCCGACTCACTATAGGGATAATCGCCCTGAGCAAAGACC	1.63 ± 0.0763	0.0806 ± 0.0794
CTCGAGGATATCAAGATCTGGCCTCGGCGCGTGGAGGGGAACCTCTAGCTAGCCGACTCACTATAGGGATAATCGCCCTGAGCAAAGACC	–	0.222 ± 0.116
CTCGAGGATATCAAGATCTGGCCTCGGCGCGTGGCGTGGAACCTCTAGCTAGCCGACTCACTATAGGGATAATCGCCCTGAGCAAAGACC	–	0.0995 ± 0.108
CTCGAGGATATCAAGATCTGGCCTCGGCAGGTGGGCGGGAACCTCTAGCTAGCCGACTCACTATAGGGATAATCGCCCTGAGCAAAGACC	–	2.15 ± 0.0839
